Measurements: PubChem BioAssay (Tox21)
Results filed as inconclusive are left out. Entries that show only a call come without a potency. The source made the active and inactive calls. The call rests on the fitted dose curve; in most records, active means well fitted inhibition curve with a large enough effect in the signal ratio in the repeat runs (not every such curve was filed as active); inconclusive means weak or mixed curves, or effect the other way; inactive means flat fitted curve, though single readings scatter; the % refers to the signal ratio.

test: cAMP Responsive Elements (CRE) small molecule antagonists, cell-based qHTS assay (AID 1963591); settings: CRE-bla HEK293T, beta-lactamase FRET ratio; series mostly up to 92.4 µM
Source text: U.S. Tox21 Program National Center for Advancing Translational Sciences [NCATS] Division of Preclinical Innovation [DPI] U.S. Environmental Protection Agency [EPA] National Institutes of Environmental Health Sciences [NIEHS] National Toxicology Program [NTP] U.S. Food and Drug Administration [FDA] Tox21 Assay Overview: CREB (cyclic-AMP Responsive Element Binding Protein) is a cellular transcription factor. It binds to certain DNA sequences called cAMP Responsive Elements (CRE) and regulates the transcription of the genes. […] This cell line can be used to find agonists/antagonists of the cyclic AMP signaling pathway. The activation of the report gene under culture conditions can be detected by fluorescence intensity. This cell line has been used to screen the Tox21 10K compound library to […].
Tox21 Assay Protocol Summary: CRE-bla Hek 293T cells were suspended in assay medium (DMEM containing 10% dialyzed FBS, 0.1 mM NEAA, 1 mM sodium pyruvate and 25 mM HEPES) and dispensed at 2,000 cells/4 uL /well into 1536-well black wall/clear bottom plates using a Multidrop Combi (ThermoFisher Scientific, Waltham, MA) dispenser. After the assay plates were incubated at 37 C/5% CO2 for 18 hrs, 23 nL of compounds dissolved in DMSO, positive controls or DMSO only was transferred to the assay plate by a pintool workstation (Kalypsys, San Diego, CA), followed by addition of 1 […] uL of 1.25uM NKH477 (0.25 uM as final concentration) in assay medium using a Flying Reagent Dispenser (Aurora Discovery, San Diego, CA). The plates were incubated at 37 C and 5% CO2 for 3 hrs. Then 1 uL of LiveBLAzer B/G FRET substrate (Invitrogen, Carlsbad, CA) was added to each well using Bioraptr Flying Reagent Dispenser (FRD, Aurora Discovery, San Diego, CA). The plates were incubated at room temperature for 2 h.

Row | Structure (SMILES) | Potency | activity change, negative = inhibition
1 | CC(C)(C)c1cc(C=O)cc(C(C)(C)C)c1O | inactive | 
2 | O=C(O)c1ccccc1C(=O)Nc1ccc(S(=O)(=O)Nc2nccs2)cc1 | inactive | 
3 | CCCCCCOc1ccc(N)cc1 | inactive | 
4 | CC(C(=O)O)c1ccc(CC2CCCC2=O)cc1 (stereo not given) | inactive | 
5 | CCCc1ccc(O)c(OC)c1 | inactive | 
6 | CCCCNc1ccc(C(=O)OCCN(C)C)cc1 | inactive | 
7 | CC12CCC(CC1=O)C2(C)C (stereo not given) | inactive | 
8 | CC(C)(C)NCCNC(C)(C)C | inactive | 
9 | COc1ncnc(NS(=O)(=O)c2ccc(N)cc2)c1OC | inactive | 
10 | O=NN(CCCl)C(=O)NC1CCCCC1 | inactive | 
11 | CCC(=O)OC(=O)CC | inactive | 
12 | CC(=O)OCC[N+](C)(C)C | inactive | 
13 | C/C(=N\O)c1ccc(OCC(=O)N2CCCCC2)cc1 | inactive | 
14 | O=C(/C=C/c1ccccc1)OC/C=C/c1ccccc1 | inactive | 
15 | C=C(C)C(=O)OCC1CCCO1 (stereo not given) | inactive | 
16 | CCCCCCCCSCc1cc(C)c(O)c(CSCCCCCCCC)c1 | inactive | 
17 | Cc1cc(C)n(CO)n1 | inactive | 
18 | CCN(O)CC | inactive | 
19 | COCCOCCOCCOC | inactive | 
20 | CCCCCOC(=O)CCC | inactive | 

Row | Structure (SMILES) | Potency | activity change, negative = inhibition
21 | CC/C=C\CCOC(=O)c1ccccc1 | inactive | 
22 | Nc1ccn([C@@H]2O[C@H](CO)[C@@H](O)C2(F)F)c(=O)n1 | inactive | 
23 | CC(=O)OCC(C)C | inactive | 
24 | CCCC(=O)C(CC)Sc1ccoc1C (stereo not given) | inactive | 
25 | COc1cc2nc(N3CCN(C(=O)c4ccco4)CC3)nc(N)c2cc1OC |  | 4.27% [at 18.9 µM] (inactive)
26 | CN[C@@H]1[C@H](O)[C@H](NC)[C@H]2O[C@@]3(O)C(=O)C[C@@H](C)O[C@H]3O[C@@H]2[C@H]1O | inactive | 
27 | Nc1cccc2c(=O)[nH][nH]c(=O)c12 | inactive | 
28 | CCC(=O)O[C@]1(C(=O)SCF)[C@H](C)C[C@H]2[C@@H]3C[C@H](F)C4=CC(=O)C=C[C@]4(C)[C@@]3(F)[C@@H](O)C[C@@]21C | inactive | 
29 | CC(=O)CC(=O)OC(C)(C)C | inactive | 
30 | OC1CCCc2ccccc21 (stereo not given) | inactive | 
31 | CCOC(=O)OC(C)OC1=C(C(=O)Nc2ccccn2)N(C)S(=O)(=O)c2ccccc21 (stereo not given) | inactive | 
32 | O=C(O)c1ccc(Cl)cc1Cl | inactive | 
33 | O=C(O)COCC(=O)O | inactive | 
34 | O=c1[nH]c(=O)n([C@H]2O[C@H](CO)[C@@H](O)[C@@H]2O)cc1/C=C\Br | inactive | 
35 | CCC(=O)c1cccc(Cl)c1 | inactive | 
36 | CCCCC/C=C\CCC=O | inactive | 
37 | O=C(OCCCCCOC(=O)c1ccccc1)c1ccccc1 | inactive | 
38 | Brc1ccc(-c2ccccc2)cc1 | inactive | 
39 | OC[C@H](Cc1cccc(O)c1)[C@H](CO)Cc1cccc(O)c1 | inactive | 
40 | Cc1nc2n(c(=O)c1CCN1CCC(c3noc4cc(F)ccc34)CC1)CCC[C@H]2O |  | 6.49% [at 18.9 µM] (inactive)
